In PubChem BioAssay AID1053124 (Broad Institute, 2014):
Entries with a potency or affinity are not part of this list. The source made the active and inactive calls.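 The calls were made as follows: active = cell killing whose fitted half-effect concentration is at most twice the top valid dose tested; inconclusive = flat curve with 30 to 70% killing, or a poor fit; inactive = effect in the rising direction, plus the rest.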

experiment: A549 cell cytotoxicity, dose response, cytotoxicity control, ATP luminescence, cherry-pick, set 2 (AID 1053124); settings: A549 viability, ATP luminescence (CellTiter-Glo), 72 h; series mostly up to 26 µM; activity change, negative = cytotoxicity: at the top concentration;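 also: 0% = neutral control wells and -100% = mitoxantrone 10 µM positive control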

Row | Compound | activity change, negative = cytotoxicity
1 | NC(=O)c1cc([N+](=O)[O-])ccc1NCc1cccnc1 | 3.95% (inactive)
2 | CCc1cccc(C)c1NC(=S)NCc1ccc2c(c1)cc(C)n2C | 2.91% (inactive)
3 | CSCCC1(C(=O)O)NC(c2ccccc2O)C2C(=O)N(C(C)C)C(=O)C21 (stereo not given) | 2.79% (inactive)
4 | O=c1oc2c(CN3CCN(CCO)CC3)c(O)ccc2cc1-c1ccccn1 | 6.89% (inactive)
5 | Cn1c2ccccc2c(=O)c2ccc(F)cc21 | -4.71% (inactive)
6 | CN1CCN(c2nc3ccccn3c(=O)c2/C=C(\C#N)S(=O)(=O)c2ccccc2)CC1 | 2.15% (inactive)
7 | CCNc1nc2nc3ccc(C)cn3c(=O)c2cc1C(=O)NCC1CCCO1 (stereo not given) | -13.3% (inactive)
8 | CC(=O)c1sc(N/N=C\c2ccc(N(C)C)cc2)nc1C | -11.1% (inactive)
9 | Cn1cc(C(c2ccccc2OCC(=O)O)c2cn(C)c3ccccc23)c2ccccc21 | -1.68% (inactive)
10 | CCOc1ccc2nc(NCCNC(=O)CC)c(C#N)cc2c1 | -8.92% (inactive)
11 | O=C(NCc1nnnn1-c1ccc(Cl)cc1)C1CC(=O)N(c2ccc(F)cc2)C1 (stereo not given) | -5.9% (inactive)
12 | O=c1oc2c(CN3CCCCC3)c(O)ccc2cc1-c1nc2ccccc2[nH]1 | -7.2% (inactive)
13 | CC(=O)Oc1ccc(C(=O)Nc2cc(C)on2)cc1 | 1.55% (inactive)
14 | O=C(COC(=O)c1cc(S(=O)(=O)N2CCCCC2)ccc1N1CCOCC1)c1ccccc1Cl | -6.29% (inactive)
15 | Cc1oc(/N=C/c2ccc(O)cc2O)c(C#N)c1C | -4.85% (inactive)
16 | Cc1cc(-c2ccccc2)c2ccc(NC(=O)C(C)(C)C)nc2n1 | -7.08% (inactive)
17 | O=c1c2ccccc2n(CC(O)CN2CCCCC2)c2ccccc12 (stereo not given) | -1.33% (inactive)
18 | CCC(Sc1nc(N)c(NC(=O)c2ccc(OC)cc2)c(=O)[nH]1)C(=O)O (stereo not given) | -2.92% (inactive)
19 | CN(C)/C=C/C(=O)c1c(F)cccc1F | 0.6% (inactive)
20 | N#CC1=C(N)OC2=C(C(=O)CCC2)C1c1cc2c(cc1Br)OCO2 (stereo not given) | 2.47% (inactive)

Row | Compound | activity change, negative = cytotoxicity
21 | CC(C)c1ccc(/C=C2\Oc3c(ccc(O)c3CN3CCN(C)CC3)C2=O)cc1 | -2.02% (inactive)
22 | CCOCCCNC(=S)N1CCCN(c2nc3cc(C)c(C)cc3cc2C#N)CC1 | -12.1% (inactive)
23 | CN1CCc2c(sc(NC(=O)Cc3ccccc3)c2C#N)C1 | -5.87% (inactive)
24 | C[C@H](NC(=O)c1nc[nH]c1C(=O)N[C@@H](Cc1ccccc1)C(=O)OC(C)(C)C)C(=O)OCc1ccccc1 | -5.37% (inactive)
25 | Cc1ccc(-c2nc3ccsc3c(=O)[nH]2)cc1 | -7.83% (inactive)
26 | O=C(NNc1cc(N2CCCC2)nc(N2CCCC2)n1)c1ccc([N+](=O)[O-])cc1 | -12.8% (inactive)
27 | COc1ccc(C(=O)c2sc3nc(-c4ccc(OC)cc4)ccc3c2N)cc1 | -7.45% (inactive)
28 | CCOc1ccc(C2C(C#N)=C(N)Oc3cc(O)ccc32)cc1OCC (stereo not given) | 0.803% (inactive)
29 | COC(=O)C1=CN(CC2CCCO2)C=C(C(=O)OC)C1c1cccc(O)c1 (stereo not given) | -8.45% (inactive)
30 | CCN(CC)CCNC(=O)c1sc2nc(-c3ccccc3)cn2c1C | -4.09% (inactive)
31 | CCOC(=O)C1=CN(CC2CCCO2)C=C(C(=O)OCC)C1c1ccccc1C(F)(F)F (stereo not given) | -7.49% (inactive)
32 | CC1CCN(C(=O)COc2cccc3c2CCN(Cc2ccccc2)C3=O)CC1 | -1.26% (inactive)
33 | O=[N+]([O-])c1cccc(-c2n[nH]c(=S)n2-c2ccc(Br)cc2)c1 | -10.6% (inactive)
34 | CSc1ccc(Cn2c(C)c(C(=O)NCCC#N)sc2=O)cc1 | 2.6% (inactive)
35 | Cc1nc2ccc(S(=O)(=O)Nc3ccc(-c4nc5cccnc5s4)cc3)cc2s1 | -2.41% (inactive)
36 | Cc1cc2cc(CNC(=O)c3ccco3)ccc2n1C | -11% (inactive)
37 | Cc1cccn2c(=O)c3cc(C#N)c(=NC(=O)c4cccs4)n(CC(C)C)c3nc12 | -0.676% (inactive)
38 | CC(C)CCn1c(CN2CC(C)OC(C)C2)nc2c1c(=O)n(C)c(=O)n2C (stereo not given) | -7.88% (inactive)
39 | CCn1c(=N)c(S(=O)(=O)c2ccccc2)cc2c(=O)n3ccccc3nc21 | -10.9% (inactive)
40 | O=C(Cc1csc(-c2ccccc2)n1)NCc1ccccc1F | 0.178% (inactive)
